Consider 35 molecules from PubChem BioAssay.

Unmarked numbers belong to inactive results. Active and inactive are the calls of the source. Unless noted, the rule behind the calls is not given here.

Chain of Homeobox protein Hox-A13 (Mus musculus) (Q62424 whole entry, looked up): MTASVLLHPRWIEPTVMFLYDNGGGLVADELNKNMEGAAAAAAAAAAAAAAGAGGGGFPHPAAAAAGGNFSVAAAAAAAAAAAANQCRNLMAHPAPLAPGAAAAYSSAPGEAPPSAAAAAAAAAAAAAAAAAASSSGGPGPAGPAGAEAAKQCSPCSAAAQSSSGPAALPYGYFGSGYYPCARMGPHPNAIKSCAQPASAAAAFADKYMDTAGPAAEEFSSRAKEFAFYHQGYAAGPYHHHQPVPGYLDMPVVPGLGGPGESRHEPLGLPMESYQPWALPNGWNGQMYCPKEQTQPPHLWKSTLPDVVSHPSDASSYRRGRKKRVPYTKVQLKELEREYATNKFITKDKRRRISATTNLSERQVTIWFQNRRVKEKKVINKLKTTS

The first assay concerns the target Homeobox protein Hox-A13 (Mus musculus) (UniProt Q62424). Nature of the assay: disruptors of Hoxa13 oligonucleotide interaction – biochemical, fluorescence polarization, labeled oligonucleotide, primary screen (AID 1185). The following applies: Hoxa13:DNA binding, 15 min, higher = more signal, called active from +8 up or from −8 down. On the technique in general: In fluorescence polarisation assays a small probe gives low polarisation when free and higher when bound to something large.
On to `CC=CC(O)C1C=CC2C(=O)N(c3ccccc3)C(=O)C2N1Nc1ccccc1F` (centres undefined), for which the z-score is -3.7. Still for that read-out and setting: to `O=C(NCC(F)(F)F)[C@@H]1c2ccccc2C(=O)N(Cc2cc(F)cc(C(F)(F)F)c2)[C@H]1c1ccc(CO)cc1` belongs -2.64. On the same count and under the same terms, to `O=C1O[C@@H](c2ccccc2)[C@@H](c2ccccc2)N2[C@@H](c3ccc(O)cc3)[C@]3(C(=O)Nc4ccc(C#CC5(O)CCCCCC5)cc43)[C@@H](C(=O)NC[C@H](O)c3ccccc3)[C@H]12` belongs -3.55; to `COCCCNC(=O)[C@@]1(Sc2ccc(C)cc2)CC(=O)N(C2CCCCC2)[C@@H]1c1ccc(CO)cc1`, -3.21. In the case of `C=C(/C(=C/C[C@H](OC(=O)c1ccncc1)c1ccc(CO)o1)c1cc(C(=O)OC)ccc1OC)C(C)C`, the z-score was -5.26.

As to `NC(N)=NCCCn1cc(CNC(=O)[C@@H](N)Cc2ccccc2)nn1`, the z-score was -1.61.

Consider `COC(=O)[C@@]1(Cc2ccc(OC)cc2)[C@H]2c3cc(C(=O)N(C)C)n(Cc4ccc(Cl)c(C(F)(F)F)c4)c3C[C@H]2CN1C(=O)c1ccccc1`, for which the z-score was -3.47.

`C=CC[C@@]1(C(=O)N2CCOCC2)N=C(c2ccc(OCCCO)cc2)O[C@@H]1c1ccccc1CN=[N+]=[N-]`: the z-score was -5.78.

With `C[N+](C)(C)CCCCCCNC(=O)[C@H]1C[C@H]2C(=O)NCC(=O)N2[C@H]1c1ccc(O)cc1`, the z-score is -2.39. As for `C=C(/C(=C/C[C@H](OC(C)=O)c1ccccc1OCCO)c1cc(C(=O)OC)ccc1OC)C(C)C`, the z-score was -4.07. The same measure, in the same setting: the figure for `O=C(NCC(F)(F)F)[C@@H]1c2ccccc2C(=O)N(Cc2ccc(OC(F)(F)F)cc2)[C@H]1c1ccc(CO)cc1` is -3.13; for `C=CCC(OC(C)=O)[C@@H]1[C@@H](N(Cc2ccc(-c3cccc(C(F)(F)F)c3)o2)C(=O)c2ccc(C)cc2)c2cc(OCCCO)ccc2N1C(=O)c1ccc2ccccc2c1` (some centres undefined) it is -0.683. The same measure, in the same setting: the figure for `C[N+](C)(C)CCCC[C@@H]1NC(=O)[C@H]2C[C@@H](C(=O)NCCCCCCN)[C@@H](c3ccc(O)cc3)N2C1=O` is -1.61; for `CCCCCCc1nc(C2CC2)cc2c1[Si](C(C)C)(C(C)C)OC2` it is 0.321; for `CCOC(=O)c1ccc(NC(=O)O[C@H]2[C@H](OC(=O)Nc3ccc4c(c3)OCO4)[C@@H](OC(=O)Nc3ccc4c(c3)OCO4)[C@@H](OC)O[C@@H]2CO)cc1` it is -8.16 (active). Regarding `COC(=O)c1nc2oc1CC[C@@H](CO)NC(=O)N(C)Cc1cnnn1C[C@H](Cc1ccccc1)NC2=O`, the z-score was -0.449. Turning to `NC(=O)N1C(=O)C2C(C1=O)C1C=C(CCCO)C2C(c2cccs2)N1Cc1cccc(OC(F)(F)F)c1` (centres undefined), the z-score is -6.01. Turning to `[N-]=[N+]=NCc1ccccc1C[C@@]1(C(=O)NCc2ccccc2)N=C(c2ccc(OCCCO)cc2)O[C@@H]1c1ccccc1N=[N+]=[N-]`, the z-score was 0.321. Still for that read-out and setting: the figure for `CCCNC(=O)[C@@H]1c2ccccc2C(=O)N(C(C)C)[C@H]1c1ccc(CO)cc1` is -1.88. Same read-out and setting: the figure for `O=C1C=C(c2ccccc2)C(=O)c2ccc([C@H]3Oc4ccccc4S(=O)(=O)N4CCC[C@@H]34)cc21` is -3.05.

With `O=C1O[C@@H](c2ccccc2)[C@@H](c2ccccc2)N2[C@@H](c3ccccc3OCCO)[C@]3(C(=O)Nc4ccc(C#CCCO)cc43)[C@@H](C(=O)N3CCCCCCC3)[C@H]12`, the z-score is 3.66.

For the molecule `CC(C)C(=C=CC[C@H](O)c1ccc(OCCO)cc1)C[C@H](O)c1ccccn1`, the z-score is -5.38.

`COc1cc2c(cc1OC)CN(C(=O)[C@@H]1[C@H]3C(=O)O[C@H](c4ccccc4)[C@H](c4ccccc4)N3[C@H](c3ccc(OCCO)cc3)[C@@]13C(=O)Nc1ccccc13)CC2`: the z-score was -8.07 (active). Take `COc1ccc([Si](C)(C)[C@H]2[C@H](CCn3cc([C@H](O)c4ccccc4)nn3)O[C@@]3(C(=O)N(Cc4ccc(N5C(=O)c6cccc7cccc5c67)cc4)c4ccccc43)[C@@H]2C)cc1`: the z-score was -0.717.

System in the next assay: not listed separately
The experiment in a line: blockers of DNA damage checkpoint Chk1 activation – imaging, HeLa, hydroxyurea, phospho-Chk1 antibody, percent positive cells, primary screen (AID 1186). The following applies: hydroxyurea-induced phospho-Chk1 immunofluorescence imaging, higher = more signal.
Turning to `N#Cc1ccc(C(O)C2C=CC3C(=O)N(c4ccccc4)C(=O)C3N2Nc2ccccc2)cc1` (centres undefined), the z-score was -0.18. Turning to `Cc1ccc(S[C@]2(C(=O)NCCCN(C)C)CC(=O)N(C3CCCCC3)[C@@H]2c2ccc(CO)cc2)cc1`, the z-score was 0.487.

As for `CC(CO)N1C(=O)[C@@H]2[C@H]3C(=O)OCC=C[C@H]3OC23C=CCN(C(C)(C)C)C(=O)[C@@H]13` (some centres undefined), the z-score was 0.0116. Same read-out and setting: to `N#Cc1ccc(NN2C(C(O)c3ccc(F)cc3)C=CC3C(=O)N(c4ccccc4)C(=O)C32)cc1` (centres undefined) belongs -0.0909; to `COC(=O)c1c(CC[C@@H](CO)NC(=O)N2CCC[C@H]2Cn2cc(Cc3ccccc3)nn2)oc(C(C)=O)c1C(=O)OC`, -0.358.

With `[N-]=[N+]=Nc1ccccc1[C@@H]1OC(c2ccc(OCCCO)cc2)=N[C@]1(Cc1ccccc1)C(=O)NCC(O)CO` (some centres undefined), the z-score was -0.358.

Consider `COC(=O)[C@@]1(Cc2ccc(OC)cc2)[C@@H]2C(=CC(=O)[C@H]2CC(=O)C(=O)N(C)C)CN1C(=O)c1ccccc1`, for which the z-score was -0.246. Still for that read-out and setting: the figure for `CO[C@H]1O[C@H](CO)[C@@H](OC(=O)Nc2ccccc2-c2ccccc2)[C@H](OC(=O)Nc2ccc3c(c2)OCO3)[C@H]1OC(=O)Nc1ccc2c(c1)OCO2` is -0.356; for `CN1C(=O)C2C=CC(C(O)COCc3ccccc3)N(N(c3ccccc3)c3ccccc3)C2C1=O` (centres undefined) it is -0.0138; for `CN1C(=O)C2C=CC(C(O)c3cccc(O)c3)N(Nc3ccccc3)C2C1=O` (centres undefined) it is 0.0011. With `COC(=O)[C@H](Cc1ccccc1)N1CC(/C=C/C2CC2)=C[C@H]1[C@H](O)Cc1ccccc1`, the z-score was -0.45. On the same count and under the same terms, the figure for `CC=CC(O)C1C=CC2C(=O)N(c3ccccc3)C(=O)C2N1Nc1ccccc1F` (centres undefined) is 0.0921; for `O=C(NCC(F)(F)F)[C@@H]1c2ccccc2C(=O)N(Cc2cc(F)cc(C(F)(F)F)c2)[C@H]1c1ccc(CO)cc1` it is -0.0626. As to `O=C1O[C@@H](c2ccccc2)[C@@H](c2ccccc2)N2[C@@H](c3ccc(O)cc3)[C@]3(C(=O)Nc4ccc(C#CC5(O)CCCCCC5)cc43)[C@@H](C(=O)NC[C@H](O)c3ccccc3)[C@H]12`, the z-score is 0.206. Still for that read-out and setting: the figure for `COCCCNC(=O)[C@@]1(Sc2ccc(C)cc2)CC(=O)N(C2CCCCC2)[C@@H]1c1ccc(CO)cc1` is 0.317.

As to `C=C(/C(=C/C[C@H](OC(=O)c1ccncc1)c1ccc(CO)o1)c1cc(C(=O)OC)ccc1OC)C(C)C`, the z-score is -0.291. With `NC(N)=NCCCn1cc(CNC(=O)[C@@H](N)Cc2ccccc2)nn1`, the z-score is 0.262. Still for that read-out and setting: to `COC(=O)[C@@]1(Cc2ccc(OC)cc2)[C@H]2c3cc(C(=O)N(C)C)n(Cc4ccc(Cl)c(C(F)(F)F)c4)c3C[C@H]2CN1C(=O)c1ccccc1` belongs 0.472; to `C=CC[C@@]1(C(=O)N2CCOCC2)N=C(c2ccc(OCCCO)cc2)O[C@@H]1c1ccccc1CN=[N+]=[N-]`, 0.0151. For the molecule `C[N+](C)(C)CCCCCCNC(=O)[C@H]1C[C@H]2C(=O)NCC(=O)N2[C@H]1c1ccc(O)cc1`, the z-score was -0.458. Take `C=C(/C(=C/C[C@H](OC(C)=O)c1ccccc1OCCO)c1cc(C(=O)OC)ccc1OC)C(C)C`: the z-score is -0.0815. The same measure, in the same setting: to `O=C(NCC(F)(F)F)[C@@H]1c2ccccc2C(=O)N(Cc2ccc(OC(F)(F)F)cc2)[C@H]1c1ccc(CO)cc1` belongs -0.263; to `C=CCC(OC(C)=O)[C@@H]1[C@@H](N(Cc2ccc(-c3cccc(C(F)(F)F)c3)o2)C(=O)c2ccc(C)cc2)c2cc(OCCCO)ccc2N1C(=O)c1ccc2ccccc2c1` (some centres undefined), -0.793; to `C[N+](C)(C)CCCC[C@@H]1NC(=O)[C@H]2C[C@@H](C(=O)NCCCCCCN)[C@@H](c3ccc(O)cc3)N2C1=O`, 0.181. As for `CCCCCCc1nc(C2CC2)cc2c1[Si](C(C)C)(C(C)C)OC2`, the z-score was -0.186.

Regarding `CCOC(=O)c1ccc(NC(=O)O[C@H]2[C@H](OC(=O)Nc3ccc4c(c3)OCO4)[C@@H](OC(=O)Nc3ccc4c(c3)OCO4)[C@@H](OC)O[C@@H]2CO)cc1`, the z-score was -0.301. For `COC(=O)c1nc2oc1CC[C@@H](CO)NC(=O)N(C)Cc1cnnn1C[C@H](Cc1ccccc1)NC2=O`, the z-score was -0.517. The same measure, in the same setting: to `NC(=O)N1C(=O)C2C(C1=O)C1C=C(CCCO)C2C(c2cccs2)N1Cc1cccc(OC(F)(F)F)c1` (centres undefined) belongs -0.356. Same read-out and setting: to `[N-]=[N+]=NCc1ccccc1C[C@@]1(C(=O)NCc2ccccc2)N=C(c2ccc(OCCCO)cc2)O[C@@H]1c1ccccc1N=[N+]=[N-]` belongs -0.299. On the same count and under the same terms, to `CCCNC(=O)[C@@H]1c2ccccc2C(=O)N(C(C)C)[C@H]1c1ccc(CO)cc1` belongs -0.247; to `O=C1C=C(c2ccccc2)C(=O)c2ccc([C@H]3Oc4ccccc4S(=O)(=O)N4CCC[C@@H]34)cc21`, 0.808.

With `O=C1O[C@@H](c2ccccc2)[C@@H](c2ccccc2)N2[C@@H](c3ccccc3OCCO)[C@]3(C(=O)Nc4ccc(C#CCCO)cc43)[C@@H](C(=O)N3CCCCCCC3)[C@H]12`, the z-score is -0.333.

Turning to `CC(C)C(=C=CC[C@H](O)c1ccc(OCCO)cc1)C[C@H](O)c1ccccn1`, the z-score is -0.0725. Still for that read-out and setting: the figure for `COc1cc2c(cc1OC)CN(C(=O)[C@@H]1[C@H]3C(=O)O[C@H](c4ccccc4)[C@H](c4ccccc4)N3[C@H](c3ccc(OCCO)cc3)[C@@]13C(=O)Nc1ccccc13)CC2` is -0.118; for `COc1ccc([Si](C)(C)[C@H]2[C@H](CCn3cc([C@H](O)c4ccccc4)nn3)O[C@@]3(C(=O)N(Cc4ccc(N5C(=O)c6cccc7cccc5c67)cc4)c4ccccc43)[C@@H]2C)cc1` it is -0.283.
